AMPAR-TARP mod – GluA2-stargazin AMPA receptor complex modulation; HEK293 GluA2+stargazin, membrane potential dye (FDSS), glutamate EC50; hits were called plate by plate, in both directions; 3.5% of 40,000 active; AID 1259245; calls only at 30 µM;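 active = any of four per-well response measures lying three or more SD from its plate-wide compound average, in either direction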
Target sequence (O88602 whole entry, looked up): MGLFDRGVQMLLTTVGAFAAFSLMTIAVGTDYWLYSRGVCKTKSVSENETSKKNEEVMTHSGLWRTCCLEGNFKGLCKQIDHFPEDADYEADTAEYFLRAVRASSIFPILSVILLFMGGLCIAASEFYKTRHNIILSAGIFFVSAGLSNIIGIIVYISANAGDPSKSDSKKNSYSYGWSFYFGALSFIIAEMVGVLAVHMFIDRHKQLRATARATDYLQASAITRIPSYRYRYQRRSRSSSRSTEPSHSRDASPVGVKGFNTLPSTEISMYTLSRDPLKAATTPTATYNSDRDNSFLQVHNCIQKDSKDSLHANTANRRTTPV
Target sequence (P19491 whole entry, looked up): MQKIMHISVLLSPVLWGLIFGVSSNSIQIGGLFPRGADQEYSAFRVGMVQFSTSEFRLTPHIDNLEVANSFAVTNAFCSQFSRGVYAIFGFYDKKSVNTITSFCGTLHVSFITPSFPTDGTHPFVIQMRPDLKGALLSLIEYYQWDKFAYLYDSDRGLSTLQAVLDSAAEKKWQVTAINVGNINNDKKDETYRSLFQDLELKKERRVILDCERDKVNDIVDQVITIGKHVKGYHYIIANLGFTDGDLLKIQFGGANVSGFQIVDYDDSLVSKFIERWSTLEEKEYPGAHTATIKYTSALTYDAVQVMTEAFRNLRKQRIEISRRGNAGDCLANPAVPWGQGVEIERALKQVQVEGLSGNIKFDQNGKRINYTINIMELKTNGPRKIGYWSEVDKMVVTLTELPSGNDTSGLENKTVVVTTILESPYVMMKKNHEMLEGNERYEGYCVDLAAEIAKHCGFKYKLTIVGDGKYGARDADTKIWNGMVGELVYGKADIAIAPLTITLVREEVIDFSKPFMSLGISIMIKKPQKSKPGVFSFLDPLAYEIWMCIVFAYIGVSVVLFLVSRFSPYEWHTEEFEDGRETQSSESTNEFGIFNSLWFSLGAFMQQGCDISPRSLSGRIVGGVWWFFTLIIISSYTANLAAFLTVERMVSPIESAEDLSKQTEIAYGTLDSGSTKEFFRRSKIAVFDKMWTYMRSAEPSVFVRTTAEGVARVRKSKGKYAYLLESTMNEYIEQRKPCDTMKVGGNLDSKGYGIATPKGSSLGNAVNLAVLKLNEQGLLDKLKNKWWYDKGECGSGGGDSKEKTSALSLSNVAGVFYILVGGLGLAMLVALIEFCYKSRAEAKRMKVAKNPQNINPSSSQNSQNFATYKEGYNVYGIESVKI
GIRK2 activator – Activators of human GIRK2-containing channels | HEK293 GIRK2/NPY4 cells, thallium flux fluorescence | activation (% efficacy), % for hits at 37.5 µM | 34,000 tested, under 10 active | AID 1259324;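 active = primary screen hit, no activity in plain HEK293 cells, and in GIRK2-only cells above 5% efficacy rising with concentration; inactive = the rest, including fluorescent compounds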;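 note: efficacy is normalized control-subtracted fluorescence 15 s after thallium addition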
Of the large screens only hits and unclear results are named; the others gave an inactive call; ! = not active in a repeat. This is one part of a sample in which hits are shown more often than they occur.

Cn1c(=O)c2cc(C(=O)NCCc3ccccc3)sc2n(C)c1=O	none
COc1ccc(Cl)cc1C(=O)NCC(c1cn(C)c2ccccc12)N(C)C (stereo not drawn)	none (no result: AMPAR-TARP mod)
CN(C)CCCNc1nc2ccc([N+](=O)[O-])cc2s1	AMPAR-TARP mod active
COc1cc(/C=C/C(=O)c2ccc(O)cc2)cc(OC)c1OC	none (no result: GIRK2 activator)
Cn1c(=O)c2cc(C(=O)NCCCN3CCCC3=O)sc2n(C)c1=O	AMPAR-TARP mod active
CC(C)N1CCC(CNS(=O)(=O)Cc2ccccc2)CC1	none
NC(=O)c1oc2ccccc2c1NC(=O)C(=O)NCc1ccc(F)cc1	none
CCN1CC(c2nc3ccccc3n2Cc2ccc(Cl)cc2Cl)CC1=O (stereo not drawn)	AMPAR-TARP mod active (no result: GIRK2 activator)
Cc1ccc(S(=O)(=O)N2CCCCC2CC(=O)NC2CCCCCC2)cc1 (stereo not drawn)	AMPAR-TARP mod active (no result: GIRK2 activator)
COc1ccccc1C(=O)Nc1sc(SCC(N)=O)nc1-c1ccccc1	AMPAR-TARP mod active
CCOc1ccc(NS(=O)(=O)c2ccc(NC(=O)c3ccco3)cc2)cc1	none (no result: GIRK2 activator)
CS(=O)(=O)c1ccc(CC(=O)Nc2ccccc2Oc2ccccc2)cc1	AMPAR-TARP mod active (no result: GIRK2 activator)
CC(C)(C)c1cc(NC(=O)Cc2ccccc2Cl)n(CCO)n1	none
Cn1c(=O)c2cc(C(=O)Nc3ccccc3F)sc2n(C)c1=O	AMPAR-TARP mod active
O=C(NCC1CCN(C(=O)Nc2ccc(F)cc2)CC1)C(=O)Nc1ccc2c(c1)OCO2	none
COc1ccc(/C=C2\Oc3cc(O)ccc3C2=O)cc1OC	AMPAR-TARP mod active (no result: GIRK2 activator)
CC(C)(C)n1ncc2c(=O)n(NC(=O)/C=C/c3ccccc3)cnc21	AMPAR-TARP mod active
Cc1cc(NC(=O)c2ccc(S(=O)(=O)N3CCOCC3)cc2)n(C)n1	none (no result: AMPAR-TARP mod)
Cc1ccc2nc3c(cc(C(=O)NCCN4CCOCC4)n3C)c(=O)n2c1	none
COc1cc(C(=O)Nc2nnc(Cc3cccs3)o2)cc(OC)c1OC	none
O=S(=O)(c1ccc(Cl)cc1)N1CCN(c2ccc(-c3cccs3)nn2)CC1	none
CN1C(=O)CSc2cnn(CC(=O)NCc3ccccc3)c(=O)c21	none (no result: AMPAR-TARP mod)
Cc1cc(N(C)C)nc(NCCNC(=O)COc2nccc(C)n2)n1	none (no result: AMPAR-TARP mod)
O=C(Nc1ccc(N2CCCCC2=O)cc1)c1ccc2c(c1)OCO2	none
COc1ccc(OC)c(-c2csc(NC(=O)Cc3ccc(C(C)C)cc3)n2)c1	none
COc1ccccc1CCNC(=O)CC1CCCCN1S(=O)(=O)c1ccc(Cl)cc1 (stereo not drawn)	AMPAR-TARP mod active (no result: GIRK2 activator)
CCOc1ccc(NC(=O)CC(NCc2ccco2)C(=O)O)c([N+](=O)[O-])c1 (stereo not drawn)	none (no result: GIRK2 activator)
Cc1ccc(S(=O)(=O)/C(C#N)=C/N2CCN(Cc3ccccc3)CC2)cc1C	AMPAR-TARP mod active
CCOc1ccc(NC(=O)Cn2cc(-c3nc(-c4ccccc4C)no3)c(=O)c3ccc(C)nc32)cc1	none
COC(=O)c1ccc(NC(=O)c2nnn(-c3ccccc3)c2C)cc1	none
Cc1cccc(Nc2ccc(N3CCN(S(=O)(=O)c4c(C)noc4C)CC3)nn2)n1	AMPAR-TARP mod active
O=C(O)c1ccc(OC2CCCCC2)cc1	none
COc1ccccc1CNC(=O)c1sccc1S(=O)(=O)N1CCN(c2cc(C)ccc2C)CC1	none (no result: AMPAR-TARP mod)
Cn1cccc1C(CNC(=O)C(=O)NC1CCCC1)N1CCCC1 (stereo not drawn)	none
COc1cn(CC(=O)Nc2ccc(C(N)=O)cc2)c(CSc2nnnn2C)cc1=O	none
O=C(NCc1ccccc1Cl)C(=O)NCC1CCN(C(=O)Nc2ccc(F)cc2)CC1	none
CCc1cc(S(=O)(=O)N2CCN=C2c2ccccc2)ccc1OC	AMPAR-TARP mod active
Cc1ccc(C(=O)N2CCN(c3nc(C)cc(N4CCCC4)n3)CC2)cc1	AMPAR-TARP mod active (no result: GIRK2 activator)
CCN(CC)CCn1c(SCC#N)nc2cc(C(=O)OC)ccc2c1=O	AMPAR-TARP mod active!
COc1ccccc1CNC(=O)CC1CCCCN1S(=O)(=O)c1ccc(Cl)cc1 (stereo not drawn)	none (no result: GIRK2 activator)
CCOCCOC(=O)C1=C(C)NC(=O)NC1c1cccc(Oc2ccccc2)c1 (stereo not drawn)	none (no result: GIRK2 activator)
Cc1cccc(NC(=O)C(=O)NCCN2CCOCC2)n1	none (no result: GIRK2 activator)
Cc1cc(C)c2sc(N(CCCN(C)C)C(=O)c3ccn(C)n3)nc2c1	AMPAR-TARP mod active
CS(=O)(=O)N1CCCCC1C(=O)Nc1nnc(-c2ccco2)o1 (stereo not drawn)	none
COc1cc(C(=O)NCCOc2ccc3nnc(-c4ccccc4)n3n2)cc(OC)c1OC	none
COc1ccc(S(=O)(=O)CCC(=O)N(CCN(C)C)c2nc3ccc([N+](=O)[O-])cc3s2)cc1	AMPAR-TARP mod active (no result: GIRK2 activator)
COc1ccc(CCNC(=O)CC2CCCCN2S(=O)(=O)c2ccccc2)cc1 (stereo not drawn)	none (no result: GIRK2 activator)
COC(=O)c1sccc1S(=O)(=O)N1CCN(c2ccccc2F)CC1	AMPAR-TARP mod active (no result: GIRK2 activator)
Cc1cccn2c(=O)c(C(=O)NCCCN3CCOCC3)c(O)nc12	AMPAR-TARP mod active
CCOc1ccc(NC(=O)Cn2cc(OC)c(=O)cc2CSc2nc(C)cs2)cc1	none
Cc1c(Cl)ccc2sc(NCCCN(C)C)nc12	none
COc1ccccc1CNC(=O)CC1CCCCN1S(=O)(=O)c1ccc(C)cc1 (stereo not drawn)	AMPAR-TARP mod active (no result: GIRK2 activator)
CN1CCc2c(sc(NC(=O)c3ccc(Cl)cc3)c2-c2nc3ccccc3s2)C1	none (no result: GIRK2 activator)
COc1cc(NC(=O)CCc2ccccc2)ccc1N1CCCC1=O	none
COc1ccc(-c2cc3c(=O)n(Cc4nc(-c5cc(OC)cc(OC)c5)no4)ccn3n2)cc1	none (no result: AMPAR-TARP mod)
O=C(Cn1nc2c(c1NC(=O)CC1CCCCC1)CSC2)NCC1CCCO1 (stereo not drawn)	none
CC1CCN(c2nc3c(c(=O)[nH]c(=O)n3C)n2CC(O)COc2ccc(Cl)cc2)CC1 (stereo not drawn)	none (no result: GIRK2 activator)
CCOCCCNS(=O)(=O)c1cc(Cl)c(C)cc1OC	AMPAR-TARP mod active (no result: GIRK2 activator)
Cn1nc(-c2ccc(NC(=O)CC3CCCCC3)cc2)ccc1=O	none
Cc1cccc(NC(=O)Cn2nc(C(=O)N3CCOCC3)cc2C)c1C	none
Cc1cccc(Nc2ccc(N3CCN(C(=O)c4ccccc4)CC3)nn2)n1	none (no result: AMPAR-TARP mod)
COc1ccc(C2(CNS(=O)(=O)c3c(C)n[nH]c3C)CCCC2)cc1	AMPAR-TARP mod active
CN(C)CCN(C(=O)CCCS(=O)(=O)c1ccc(F)cc1)c1nc2ccc([N+](=O)[O-])cc2s1	AMPAR-TARP mod active (no result: GIRK2 activator)
CC(C)(C)C(=O)Nc1ccc(CC(=O)NCc2cccs2)cc1	none
O=C(CSCc1ccccc1)Nc1cc(-c2cccs2)nn1CCO	none
COC(=O)c1cccc(NC(=O)c2nnn(-c3ccccc3F)c2C)c1	AMPAR-TARP mod active
CC1CC(C)CN(S(=O)(=O)c2ccc(C(=O)Nc3ccc4ncsc4c3)cc2)C1 (stereo not drawn)	AMPAR-TARP mod active
CN(C)S(=O)(=O)N1CCN(c2ccc(Nc3ccncc3)nn2)CC1	none
O=C(NCCOCCO)C(=O)Nc1c2c(nn1-c1cccc(Cl)c1)CS(=O)(=O)C2	none
COc1ccc(S(=O)(=O)N2CCCCC2CC(=O)NC2CCCCC2)cc1 (stereo not drawn)	none (no result: GIRK2 activator)

Screens: PubChem, several laboratories
